This is a sample that favours compounds with a hit; in the whole collection about 2.3% have one here.
TMEM16A act – mouse TMEM16A channel activation, primary screen. AID 623877. HEK293 TMEM16A/YFP-H148Q/I152L, iodide quench fluorescence; active compounds read low. Q8BHY3. hit rate 0.3% among 340,000. B-score at 10 µM;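 active = fluorescence-ratio B-score plate-corrected deviation score at least 3 library SD below zero, with starting fluorescence score within 5 deviations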;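 also: channel opened by trigger with iodide after compound preincubation; score built on the fluorescence ratio of max minus min over baseline; more negative score means more quench and so TMEM16A activation or potentiation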
CHT inh – inhibits the human high affinity choline transporter | CHT-expressing cells, membrane potential dye, choline response; active compounds read low | hit rate 0.86% among 310,000 | AID 488975 | B-score at 10 µM;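 active = B-score over 3 SD under the library average, and starting fluorescence ratio not unusually high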;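 also: choline stimulus applied at its EC90 after an EC20 pre-addition; B-score computed on integrated fluorescence ratio after choline addition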
Target sequence (Q9GZV3 whole entry, looked up): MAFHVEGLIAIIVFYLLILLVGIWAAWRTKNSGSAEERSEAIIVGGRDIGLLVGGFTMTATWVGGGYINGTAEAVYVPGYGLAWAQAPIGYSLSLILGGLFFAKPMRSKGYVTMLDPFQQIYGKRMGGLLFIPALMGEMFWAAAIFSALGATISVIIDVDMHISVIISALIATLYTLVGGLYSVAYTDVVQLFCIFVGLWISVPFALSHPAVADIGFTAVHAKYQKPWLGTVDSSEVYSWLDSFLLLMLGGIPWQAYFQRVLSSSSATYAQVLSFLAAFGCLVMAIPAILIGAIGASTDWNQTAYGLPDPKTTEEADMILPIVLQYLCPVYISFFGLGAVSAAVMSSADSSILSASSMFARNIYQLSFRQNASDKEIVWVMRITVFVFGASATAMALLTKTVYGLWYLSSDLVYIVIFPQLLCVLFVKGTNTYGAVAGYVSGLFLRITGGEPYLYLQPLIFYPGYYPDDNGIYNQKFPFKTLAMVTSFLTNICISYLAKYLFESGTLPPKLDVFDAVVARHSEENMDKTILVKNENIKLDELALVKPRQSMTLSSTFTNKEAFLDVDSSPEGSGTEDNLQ
ANO1 block – inhibitors of mouse TMEM16A calcium-activated chloride channel. hit rate 1.2% among 310,000. HEK293 TMEM16A/YFP iodide influx fluorescence, ionomycin. normalized B-score (activity score, 25-100; higher = stronger inhibition) at 10 µM. AID 588511. Q8BHY3;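 active = ratio plate-corrected score three or more library SD toward inhibition, starting fluorescence score within five deviations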;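 also: score derived from kinetic fluorescence span divided by baseline fluorescence per well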
CHT allo act – allosteric activators of human choline transporter CHT | Q9GZV3 | CHT-expressing cells, membrane potential dye, choline EC20; active compounds read high; LV-AA mutant CHT in HEK293 cells | B-score at 10 µM | hit rate 0.49% among 310,000;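 active = initial fluorescence not abnormally high and integrated response B-score, plate-corrected, over 3 SD above library mean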
CHT inh conf – confirmation of human choline transporter CHT inhibitors | shares compounds with CHT inh | CHT-expressing cells, choline membrane potential dye; LV-to-AA substituted CHT, HEK293 cells | CHT activity remaining % of control (active compounds read low), % at 10 µM | hit rate 70% among 2,400 | AID 493221;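 active = choline transporter activity left, mean of duplicates at 10 µM, below buffer-only control mean minus 3 SD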;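 also: depolarization triggered by choline at its EC90 following an EC20 pre-addition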
HEK293 MPD ctr – activity in parental HEK293 cells lacking CHT | shares compounds with CHT inh | membrane potential dye, choline response; active = decrease or increase beyond buffer ±3SD | membrane potential ratio readout (active if shifted either direction beyond buffer ±3SD; no single direction) at 10 µM | hit rate 4% among 2,400;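 also: parental cells lack the transporter so any hit is non-specific; ratio is peak minus trough fluorescence over baseline after EC90 choline challenge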
Each line names hits and unclear results; the compound was inactive in the other large screens (follow-up assays come after a bar, where shown).

COc1ccc(OC)c(Cc2nnc(CCC(=O)N3CCCCC3)o2)c1	none
O=C(CSc1n[nH]c(-c2ccccc2)n1)Nc1ncc(Br)cc1Br	CHT inh -6.5 | CHT inh conf 57% | HEK293 MPD ctr inactive
O=C(NC1CCCCC1)C(c1ccc2ncccc2c1)N(Cc1cccs1)C(=O)c1cccs1 (centres undefined)	CHT inh -5.46 | CHT inh conf inactive | HEK293 MPD ctr inactive
NC(=O)C1CCN(C(=O)CCC(=O)c2ccc(F)cc2)CC1	none
Cc1cc(C(=O)N/N=C/c2ccc3c(c2)OCO3)c(C)o1	CHT inh -7.1 | CHT inh conf inactive | HEK293 MPD ctr inactive
CCc1c(C2(O)CCCCC2)[nH]c2cc(C(F)(F)F)ccc12	CHT inh -5.7, ANO1 block 100 | CHT inh conf 53% | HEK293 MPD ctr inactive
CSC(SC)=C(C#N)C(=O)c1ccccc1	CHT inh -5 | CHT inh conf 37% | HEK293 MPD ctr inactive
Cc1ccc(-c2nn(-c3ccccn3)c(=O)c3ccccc23)cc1	CHT inh -5.2 | CHT inh conf 67% | HEK293 MPD ctr inactive
Cc1oc(-c2ccccc2)cc1C(=O)Nc1cccc(/C=C\C(=O)O)c1	CHT inh -8.86 | CHT inh conf 61.3% | HEK293 MPD ctr inactive
CN(CC(=O)Nc1ccc(Cl)c(Cl)c1)C(=O)CNC(=O)C1CCCCC1	none (no result: CHT inh, ANO1 block, CHT allo act)
CCOC(=O)c1cc(CC)sc1NC(=O)COc1ccc2c(C)cc(=O)oc2c1	CHT inh -7.3 | CHT inh conf inactive | HEK293 MPD ctr inactive
CN(C)c1ccc(CNCc2cccnc2)cc1	none
Cc1ccccc1Nc1nc(N)nc(CSc2nc3ccccc3c(=O)n2C)n1	none
CC(=O)N[C@@H](Cc1c[nH]c2ccccc12)C(=O)NC1CCCc2ccccc21 (some centres undefined)	none
Cc1ccc(CCNC(=O)C2CCN(S(=O)(=O)N3CCOCC3)CC2)cc1	none
CCCn1c2ccccc2c2cnn(CC(=O)OC)c(=O)c21	CHT inh -5.83 | CHT inh conf 23.5% | HEK293 MPD ctr inactive
C=CCNc1nc(-c2c(C)nc3sccn23)cs1	none
O=C(O)CNS(=O)(=O)c1ccc2c(c1)Cc1cc(S(=O)(=O)NCC(=O)O)ccc1-2	none
O=C(CCN1C(=O)/C(=C\c2cccc(Br)c2)SC1=S)NCCCN1CCOCC1	CHT inh -5.6 | CHT inh conf 69% | HEK293 MPD ctr inactive
COc1ccccc1C(=O)OCC(=O)Nc1ccccc1OC(F)F	CHT inh -7.8 | CHT inh conf inactive | HEK293 MPD ctr inactive
CN(C(=O)Nc1ccccc1)n1cnc2ccccc2c1=O	none
COc1ccc(OC)c(Cc2nnc(CCC(=O)N3CCN(C4CCCC4)CC3)o2)c1	CHT inh -8.02 | CHT inh conf 35.8% | HEK293 MPD ctr inactive
N=C1C(c2ccccc2)=C(O)CN1c1cccc(O)c1	CHT inh -6.57 | CHT inh conf inactive | HEK293 MPD ctr inactive
COc1ccccc1N1C(=O)c2cccc3c(C(=O)O)ccc(c23)C1=O	none
CCCn1c(CN(C)Cc2ccccc2)nc2c1c(=O)n(C)c(=O)n2C	none
N#C/C(=N\Nc1cccc([N+](=O)[O-])c1)C(=O)c1ccc(Br)cc1	CHT inh -10, ANO1 block 25 | CHT inh conf 63% | HEK293 MPD ctr inactive
CC1CCN(S(=O)(=O)c2ccc3c(c2)N(CC(=O)NCCCN2C(C)CCCC2C)C(=O)CO3)CC1 (centres undefined)	CHT inh -7.4 | CHT inh conf 34% | HEK293 MPD ctr inactive
COc1cc2nc(CN3CCN(S(=O)(=O)c4ccccc4)CC3)[nH]c(=O)c2cc1OC	none (no result: CHT inh, ANO1 block, CHT allo act)
O=C(NCCCn1ccnc1)c1cn(-c2ccccc2)nc1-c1ccc(F)cc1	CHT inh -6.9 | CHT inh conf 36% | HEK293 MPD ctr inactive
C/C(=N\Nc1ccccn1)c1ccc(OC(F)F)cc1	none
COCCNC(=S)Nc1ccc2nc(N3CCOCC3)cc(C)c2c1	none

Screens as filed in PubChem BioAssay.
